Data taken from PubChem BioAssay AID485364 (National Center for Advancing Translational Sciences (NCATS), 2010).
“And” between values parts separate entries of the source, which are not always exact repeats. Equal values may be shown once. Out of some 360,000 compounds screened, about 11,000 (3.1%) were called active. Inconclusive results (about 4%) are left out. Many of the other results were omitted from the sample, so actives are more common in it than they were. A number with no mark means an inactive call. Calls follow the shape of the dose curve; as a rule, active = well fitted inhibition curve with a large enough effect; inconclusive = small, poorly fitted or top-dose-only effect; inactive = no such curve, though single readings can be large or run the other way.

Molecular target: Schistosoma mansoni thioredoxin glutathione reductase (TGR) (UniProt Q962Y6)
Experiment: qHTS Assay for the Inhibitors of Schistosoma Mansoni Peroxiredoxins; also: nearly all actives have a fitted effect of over 60% in size
Conditions: purified TGR, DTNB reduction, TNB absorbance 405 nm; series mostly up to 114 µM; activity change, negative = inhibition: at the top concentration
Outline: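 First, TGR (20 nM dispensed) and NADPH were mixed with compound. Second, a 15 min room-temperature incubation followed. Third, further NADPH and then DTNB were added to start the reaction. Finally, TNB absorbance was monitored kinetically.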
% is scaled to controls: 0 for no effect and ±100 for the full control effect; potency is read from the fitted curve at half-maximal effect.

Compound | activity change, negative = inhibition | Potency
Cc1ccc(CC2CC(=O)N(c3cc(C)ccc3C)C2=O)cc1 (stereo not given) | -7.58% | 
COc1ccc(N2C(=O)CC(SC(C)C)C2=O)cc1 (stereo not given) | -11.8% | 
CC(C)c1ccc(NC(=O)c2ccc3c(O)c(S(=O)(=O)c4ccccc4)c(=O)[nH]c3c2)cc1 | 8.62% | 
CCC(=O)Nc1c(C(=O)N2CCN(c3ccc(F)cc3)CC2)oc2ccccc12 | -2.54% | 
Cc1cc(C)c2c(NC(=O)C3CC3)nn(C)c2n1 | 13.4% | 
CC(=O)N(C1=C(Cl)C(=O)c2ccccc2C1=O)c1ccc(C(=O)O)cc1 |  | 0.224 µM (active)
Cc1ccc(C2c3[nH]c4ccccc4c3CCN2C(=O)c2cccc(C)c2)cc1 (stereo not given) | 5.12% | 
COC(=O)c1cccc(Cn2nnc3sc4c(c3c2=O)CCC(C(C)(C)C)C4)c1 (stereo not given) | 7.56% | 
COc1ccc(/C(C)=N/NC(=O)c2ccc3nc[nH]c3c2)cc1 | -6.56% | 
Cc1ccc(C)c(N2CCN(C(=O)CCc3c(C)nc4c(c3C)c(=O)n(C)c(=O)n4C)CC2)c1 | 0.107% | 
CCOc1ccc(N(CC)S(=O)(=O)N2CCCC(C(=O)NCc3ccc(Cl)cc3)C2)cc1 (stereo not given) | 2.95% | 
COc1ccccc1NC(=O)CSC1=Nc2ccccc2C2=NC(CC(=O)NCc3cccs3)C(=O)N12 (stereo not given) | 3.93% | 
O=C(CC1C(=O)NCCN1CC(c1ccccc1)c1ccccc1)NCC1CCOCC1 (stereo not given) | -0.261% | 
COC(=O)c1cc(C(=O)N(Cc2ccccc2)c2ccccn2)cc([N+](=O)[O-])c1 | -1.34% | 
Cc1ccc(C)c(N2C(=O)N(Cc3c(F)cccc3Cl)c3ccccc3S2(=O)=O)c1 | 12.1% | 
CCOC(=O)c1cc2c(=O)n3ccccc3nc2n(CCCOC)c1=NC(=O)C(C)Oc1ccccc1 (stereo not given) | -2.86% | 
COc1ccc2c(c1)c(=O)c(C(=O)c1ccccc1)cn2CC(=O)Nc1ccc2c(c1)OCCO2 | -6.11% | 
Cc1ccc(C(=O)N2CC(=O)Nc3ccccc32)o1 | -3.55% | 
Cc1c(CNC(C)c2ccccc2)c(C(=O)O)c(C)n1Cc1c(F)cccc1Cl (stereo not given) | -1.38% | 
Cc1ccc(-c2cc(C(=O)NC3CCN(Cc4ccccc4)CC3)c3ccccc3n2)cc1 | -2.12% | 
COc1ccc(OC)c(NC(=O)C2CCCN(S(=O)(=O)c3ccc4c(c3)CCCC(=O)N4)C2)c1 (stereo not given) | 7.2% | 
CCC(=O)N1CCc2cc(Br)cc(S(=O)(=O)CCC(=O)N3CCN(c4ccc(F)cc4)CC3)c21 | -25.6% | 
C=Cc1ccc(Cn2c(C(=O)O)c(CNC3CCCC3)c3ccc(C)cc32)cc1 | -1.48% | 
Cc1ccc(NC(=O)c2nc(S(=O)(=O)Cc3cccc(C)c3)ncc2Cl)cc1 |  | 12.6 µM (active)
CNC(=O)CN1C(=O)c2cccnc2Sc2ccccc21 | -4.14% | 

Compound | activity change, negative = inhibition | Potency
COC(=O)c1ccc(NC(=O)c2cccc3c2C(=O)N(C2CCCCC2)C3)cc1 | 1.52% | 
C/C(=N\NC(=O)c1cc(-c2ccc(O)cc2)nc2ccccc12)c1cccnc1 | 3.85% | 
CCOc1ccc(N(CC)C(=O)c2noc3c2COc2ccc(C)cc2-3)cc1 | -10.9% | 
COc1ccc(N2C(=O)C3CCCN3C2c2cccs2)cc1 (stereo not given) | 9.2% | 
COc1ccc(Br)cc1CNC(=O)c1cc(=O)[nH]c2ccc(S(=O)(=O)N3CCCC3)cc12 | -2.46% | 
O=C(NCc1ccco1)C1CCCN(S(=O)(=O)c2ccccc2)C1 (stereo not given) | 2.53% | 
O=C(CSc1nnc(-c2ccco2)o1)NCC(=O)c1ccccc1 |  | 44.7 µM (active)
CCOc1ccc2nc(N3CCC(C(=O)Nc4cc(C)ccc4C)CC3)sc2c1 | 4.2% | 
CC(C)(C)OC(=O)N1CCC(c2c(C(=O)NCCc3ccsc3)cnn2-c2ccc(F)cc2F)CC1 | 3.46% | 
COc1ccc(-c2nc(CN3CCN(c4ncccn4)CC3)c(C)o2)cc1C | 0.814% | 
Cc1ccc(NC(=O)C2CCCN2C(=O)OCc2ccccc2)cc1C (stereo not given) | -10.2% | 
O=C(Nc1cccc([N+](=O)[O-])c1)N1CCc2ccccc2C1 | -15.1% | 
CCOC(=O)c1ccc2c(c1)N(Cc1cccc(OC)c1)C(=O)c1ccccc1S2(=O)=O | 26.6% | 
CCN1CCN(c2cc(C)c3cc(NC(=O)c4cc(Cl)ccc4OC)ccc3n2)CC1 | 2.25% | 
COc1ccc(-c2nc3ccccc3o2)cc1NC(=O)c1cc([N+](=O)[O-])ccc1N1CCOCC1 | 3.13% | 
CCCN1C(=O)C(O)(CC(=O)c2ccc(CC)cc2)c2cc(Br)ccc21 (stereo not given) | -0.17% | 
Cc1cnc(C(=O)Oc2cccc(Cl)c2Cl)cn1 |  | 22.4 µM (active)
COc1cc(OC)c(C2C=C(C(=O)O)Nc3ncnn32)cc1OC (stereo not given) | -1.91% | 
Cc1cc2nc(-c3ccc(NC(=O)c4cc5ccccc5o4)cc3)oc2cc1C | -1.68% | 
Cc1ccccc1CN1CCC(CNC(=O)c2cc3ccc4cccnc4c3[nH]2)CC1 | -12.3% | 
Cc1ccc2nc(CN3CCN(S(=O)(=O)c4ccc(C)c(C)c4)CC3)oc2c1 | -4.25% | 
CCS(=O)(=O)C1=NSC2=NC(=O)/C(=C\c3ccc(OS(=O)(=O)c4ccccc4)cc3)C(=N)N21 | -6.77% | 
O=C(NCCc1ccccc1)c1ccc2c(c1)N(Cc1ccccc1)C(=O)c1ccccc1S2(=O)=O | -6.43% | 
O=C(Cn1cc(SCc2cccc(Cl)c2)c2ccccc21)N1CCCCC1 | 8.64% | 
COc1ccc(N2CCN(c3cc(C)nc4nncn34)CC2)cc1 | 0.741% | 

Compound | activity change, negative = inhibition | Potency
CCCC12CN3CC(CCC)(CN(C1)C3c1c[nH]c3ccc(OC)cc13)C2=O (stereo not given) | 34.3% | 
Cc1ccc(CN2CCC(n3nccc3NC(=O)CCCc3ccccc3)CC2)o1 | -60.4% | 
COc1ccccc1CN1CCNC(=O)C1CC(=O)N(C)CC1CCOCC1 (stereo not given) |  | 50.1 µM (active)
Cc1cc(C)c(C#N)c(SCc2[nH]nc3c2C(c2ccccc2)C(C#N)=C(N)O3)n1 (stereo not given) |  | 22.4 µM (active)
Cc1ccc(-c2nc(CS(=O)(=O)CC(=O)NCc3ccc4c(c3)OCO4)c(C)o2)cc1 |  | 20 µM (active)
Cc1ccc(Cl)cc1NC(=O)C(C)n1nnc2sc(-c3ccccc3)cc2c1=O (stereo not given) | -5.46% | 
Cc1ccc(CNC(=O)Cn2cnc(S(=O)(=O)N3CCCCC3)c2)o1 | -23.2% | 
CC(=O)N(Cc1cc(=O)[nH]c2ccccc12)c1ccc(C)cc1C | -2.87% | 
CC(C)(C)C1C/C(=C/c2ccco2)C(=O)/C(=C/c2ccco2)C1 (stereo not given) |  | 39.8 µM (active)
Fc1ccccc1/C=C1\CCCC2=C1Nc1ncnn1C2c1ccccc1F (stereo not given) |  | 1.26 µM (active)
CCCC(NS(=O)(=O)c1ccc(OC)cc1)C(=O)O (stereo not given) | 1.05% | 
CC(=O)c1nn(-c2ccc(OC(F)(F)F)cc2)nc1Nc1ccccc1 | 10.4% | 
CCc1nc2c(cnn2-c2ccc(C)cc2)c(=O)n1-c1ccc(C)cc1 | 9.53% | 
O=C(NCc1ccco1)c1sc2cccc(F)c2c1Cl |  | 39.8 µM (active)
O=C(CSc1ncc(CO)n1Cc1ccc(Cl)cc1)NCc1ccc(F)cc1 | -2.38% | 
CCOC(=O)c1cc(NC(=O)c2ccc(F)cc2)c(=O)n2c1oc1ccccc12 | 5.08% | 
CCOC(=O)N1CCN(CC(=O)c2ccc3c(c2)CCN3)CC1 | 0.36% | 
CCCCCCC(=O)N(O)C1CC(=O)N(c2ccccc2)C1=O (stereo not given) |  | 0.282 µM (active)
CCn1c(O)c2ccc(C(=O)N=NC(=O)c3cccnc3)cc2c1O |  | 100 µM (active)
CCOc1cccc(/C=N/N2C(=O)CSC2=S)c1O |  | 3.55 µM (active)
CCC1CCCCN1C(=O)Nc1cccc(NC(=O)N2CCCCC2CC)c1 (stereo not given) |  | 39.8 µM (active)
Cc1n[nH]c(=O)c2c(NC(=O)CSc3cc(Cl)ccc3Cl)oc(C)c12 | 2.22% | 
NC(=O)C1CCN(C2OC(=O)c3ccccc32)CC1 (stereo not given) | -33.1% | 
CCc1ccc(NC(=O)c2cnc3c(-c4ccccc4)c(C)nn3c2C)cc1 | -0.0334% | 
O=C(Cc1ccc(-c2ccccc2)cc1)NC(c1ccccc1)c1ccccc1 | 3.82% | 

Compound | activity change, negative = inhibition | Potency
O=C(COc1ccc(Cl)cc1)Nc1ccc(-c2nc3cc(Cl)ccc3o2)c(O)c1 | 6.95% | 
O=C(NCC(c1ccco1)N1CCc2ccccc21)c1cccc(F)c1 (stereo not given) | 2.37% | 
CCc1ccc(NC(=O)CCCc2nnc3n(CCCOC)c(=O)c4sccc4n23)cc1 | 1.38% | 
CN(Cc1ccccc1)c1ccc(-c2nc(-c3ccccc3)no2)cc1[N+](=O)[O-] | 2.45% | 
COc1ccc(S(=O)(=O)c2c(Nc3cccc(Cl)c3)sc(C(=O)c3ccccc3)c2N)cc1 | -2.74% | 
CCc1cccc(C)c1NS(=O)(=O)c1ccc(-c2cc(C)no2)s1 | -0.715% | 
O=C(/C=C/c1ccccc1)Nc1cc(-c2nc3cc(Cl)ccc3o2)ccc1Cl | -1.37% | 
CCn1c2c(c(=O)n3ncc(C(=O)N4CCN(c5ccccc5)CC4)c13)CN(Cc1ccc(OC)cc1)CC2 | -22.6% | 
Cc1ccc(CNC(=O)c2ccc(CS(=O)Cc3cccc(Cl)c3)o2)cc1 (stereo not given) |  | 35.5 µM (active) and 25.1 µM (active)
CCOc1cc(NS(=O)(=O)c2ccc(OC)cc2)c(OCC)cc1NC(C)=O | 0% | 
CC(C)N(C)C(=O)CCc1nnc(CCc2c[nH]c3ccccc23)o1 | 10.5% | 
COc1ccc(CCN2C(=O)C3CC=C(C)CC3C2=O)cc1OC (stereo not given) | -4.3% | 
CCOc1cc(NC(=O)Nc2ccccc2)c(OCC)cc1NC(=O)CC | -0.833% | 
CCC(=O)Nc1ccccc1-c1nc2ccccc2n(CC(=O)Nc2ccc(C)c(C)c2)c1=O | 4.89% | 
Cc1cccc(NC(=O)c2cc3c(C)nn(-c4ccccc4)c3s2)c1 | 2.56% | 
Cc1ccc(/C=C/C(=O)O)cc1S(=O)(=O)N1CCC(Cc2ccccc2)CC1 |  | 25.1 µM (active)
CCOC(=O)N1CCN(CC(=O)c2c(C)[nH]c3ccccc23)CC1 |  | 35.5 µM (active)
COC(=O)c1c(C)[nH]c(C(=O)/C=C/c2ccc(Cl)cc2)c1C | -5.56% | 
CCOC(=O)N1CCN(CC(=O)n2c(C)c(C)c3ccccc32)CC1 | -20.4% | 
O=S(=O)(c1ccc(Br)cc1)c1nnn2c1nc(N1CCOCC1)c1sccc12 | 4.43% | 
O=C(O)C1=C[C@H](c2cccs2)C[C@H](OCCCCO)O1 |  | 39.8 µM (active)
Cn1c(=O)c2c(SCC(=O)NCC3CCCO3)nc(-c3ccccc3F)nc2n(C)c1=O (stereo not given) | 4.44% | 
Cc1ccc(CCNC(=O)c2ccc3c(c2)nc2n3CCC(C)C2)cc1 (stereo not given) | -6.81% | 
CC(=O)Nc1ccc(NC(=O)CSc2nnc3c4cc(Br)ccc4n(C)c3n2)cc1 | 0.416% | 
CC1(C)CC(=O)C(C=NCCN2CCN(C(=S)Nc3cccc(Cl)c3)CC2)=C(O)C1 | -9.3% | 
